We go through 40 compounds from PubChem BioAssay (NCATS).

SMILES strings stand for the structures. Records with an inconclusive call do not appear. Entries that show only a call come without a potency. The source made the active and inactive calls. Calls follow the shape of the dose curve; as a rule, active = well fitted inhibition curve with a large enough effect; inconclusive = small, poorly fitted or top-dose-only effect; inactive = flat fitted curve, though single readings scatter.
Potency is read from the fitted curve at half-maximal effect.

This assay in a line: BET inhibitor-based combinations targeting novel dependencies in MECOM-rearranged (r) AML: AML-194 cell line (AID 2202237; also: nearly all actives have a fitted effect of over 40% in size). Particulars: AML-194 (MECOM-r AML) viability, CellTiter-Glo, 48 h; series mostly up to 46 µM. The text has this: Ecotropic viral insertion site 1 (EVI1) is located on chromosome 3q26.2 as part of the MECOM (MDS and EVI1 complex) locus. Under normal hematopoiesis, EVI1 is a regulator of hematopoietic stem cell maintenance and self-renewal and EVI1 levels decrease as the cells differentiate. In approximately 5-10% of de novo acute myeloid leukemia (AML) EVI1 is aberrantly expressed, including Chromosomal inv(3)(q21;q26.2) or t(3;3)(q21;q26.2) alterations (MECOM-r) that account for about 50% of AML with EVI1 overexpression 31. AMLs with high levels of EVI1 have a poor prognosis and an overall survival time averaging between 10-14 months. EVI1 overexpression confers resistance in leukemia cells, highlighting the need to develop new targeted therapies for EVI1 overexpressing AMLs.
Here, we performed an unbiased chemical drug screening by evaluating the single agent activity of a collection of 2,480 oncology-focused, approved and investigational drugs (NCATS Mechanism Interrogation Plates, MIPE v5.0) against a panel of seven AML cell lines. These included four MECOM-r cell-lines (AML-191, AML-194, UCSD-AML1 and HNT-34) and three non-MECOM-r AMLs (MV4-11, OCI-AML3 and SET-2). Exploiting the mechanistic redundancy built in the library, we identified target-level sensitivities in MECOM-r AML cells and relative activity as compared to other AML subtypes.
A collection of 2480 mechanistically annotated dugs (MIPE v5.0) was used to screen four 3q26.2 rearranged AML cell lines and three non-3q26.2 rearranged AML cell lines. This library purposely exploits redundancy by including multiple inhibitors of key onco-targets, while simultaneously encompassing mechanistic diversity, targeting more than 800 distinct mechanisms of action. Briefly, cells were seeded in 5 uL of growth media using a Multidrop Combi dispenser into 1536 well white polystyrene tissue culture treated plates (Corning) at a density of 500cells/well. For each cell-line, for each of the 2480 drugs in MIPE v5.0 library, an 11-point dose curve was generated via a 1536 pin-tool. Plates were incubated for 48 hr at standard incubator conditions, covered by a stainless steel gasketed lid to prevent evaporation. Cell viability was determined by luminescence based, Cell Titer Glo assay (Promega). In detail, 3 uL of Cell Titer Glo were added to each well and plates were incubated at room temperature for 15 min with a stainless-steel lid in place. Luminescence readings were taken using a Viewlux (PerkinElmer) with a 2 s exposure time per plate. Compound dose-response curves were normalized to DMSO and empty well controls on each plate. Quantitative drug activity data from dose-response curves was determined utilizing area Under the Curve (AUC) and Z-transformed AUC (Z-AUC, a mean-centering transformation applied to each individual cell-line screened).
(In general: Cellular ATP, detected with luciferase, serves as a proxy for viable cell number.)
For the compound `CN(C)CC(C)(C)CNc1nn2c(-c3ccccc3)nnc2cc1C1CCC1`, the Potency result was “inactive”.
For `Cc1cc(C)c(/C=C2\C(=O)Nc3ccccc32)[nH]1`, the Potency entry was “inactive”.
`COc1ccc(CC2SC(=O)NC2=O)cc1C(=O)NCc1ccc(C(F)(F)F)cc1` (stereo not given): the Potency entry is “inactive”.
`COC(=O)Nc1cc(Nc2cc(NC3CC3)c3ncc(C#N)n3n2)c(Cl)c(N2CCN(C)CC2)c1`: the Potency was 2.63 µM (active).
The value for `CCCn1c(=O)c2[nH]c(-c3cnn(Cc4cccc(C(F)(F)F)c4)c3)nc2n(CC)c1=O` was “inactive”; that for `O=C(O)c1ccccc1C(=O)Nc1ccc(-c2ccccc2)cc1` was “inactive”.
Turning to `O=C(c1ccc(F)cc1)N1CCC[C@H](c2nc(-c3ccc(F)cc3)no2)C1`, the Potency result was “inactive”.
`Cc1ccc(S(=O)(=O)Nc2cc(Cl)ccc2C(=O)Nc2nc(-c3ccccc3)cs2)cc1`: the Potency was 7.42 µM (active).
With `CCNCc1nc2c(N)nc3ccccc3c2n1CC(C)(C)O`, the Potency entry is “inactive”.
For `Cc1cc(C(=O)Nc2cc(Oc3ccc4nc(NC(=O)C5CC5)cn4n3)ccc2C)n(C)n1`, the Potency was 9.34 µM (active).
Consider `O=C1c2cccc(O)c2C(=O)c2c(O)cc(CO)cc21`, for which the Potency result is “inactive”.
Regarding `Clc1cc2c(NC3CCCC3)nnc(-c3ccncc3)c2cc1Cl`, the Potency entry is “inactive”.
For the compound `N#C[C@@H]1C[C@@H]2C[C@@H]2N1C(=O)[C@@H](N)C12CC3CC(CC(O)(C3)C1)C2`, the Potency was 14.8 µM (active).
Turning to `COc1cc(OC2CCN(C)CC2)ccc1Nc1ncc2c(n1)n(C1CCCC1)c(=O)n2C`, the Potency is 16.6 µM (active).
Take `Nc1nc2c(c(=O)[nH]1)N(C=O)[C@H](CNc1ccc(C(=O)N[C@@H](CCC(=O)O)C(=O)O)cc1)CN2`: the Potency entry is “inactive”.
Turning to `CC(=O)[C@]1(O)Cc2c(O)c3c(c(O)c2[C@@H](O[C@H]2C[C@H](N)[C@H](O)[C@H](C)O2)C1)C(=O)c1ccccc1C3=O`, the Potency is 0.235 µM (active).
On to `Cc1nnc(C(C)C)n1C1CC2CCC(C1)N2CC[C@H](NC(=O)C1CCC(F)(F)CC1)c1ccccc1` (stereo not given in full), for which the Potency result is “inactive”.
The value for `CC[C@H](C)C(=O)O[C@H]1C[C@@H](C)C=C2C=C[C@H](C)[C@H](CC[C@@H]3C[C@@H](O)CC(=O)O3)[C@H]21` was “inactive”.
Regarding `CC1=C(CC(=O)O)c2cc(F)ccc2C1=Cc1ccc(S(C)=O)cc1` (stereo not given), the Potency entry is “inactive”.
On to `Cc1cc(CS(=O)(=O)c2ccccc2)cc(OCc2ccc(CN3CCC[C@@H]3CO)cc2)c1`, for which the Potency was 18.6 µM (active).
For `CC[C@@]1(O)C(=O)OCc2c1cc1n(c2=O)Cc2cc3cc(O)ccc3nc2-1`, the Potency is 0.0209 µM (active).
Turning to `O=C1C(c2c(O)[nH]c3ccccc23)=Nc2ccccc21`, the Potency result is “inactive”.
For `CCCCC(CC)COC(=O)C(C#N)=C(c1ccccc1)c1ccccc1` (stereo not given), the Potency result is “inactive”.
In the case of `COc1cc(N2CCC(N(C)C)CC2)ccc1Nc1ncc(Cl)c(Nc2ccccc2P(C)(C)=O)n1`, the Potency was 7.42 µM (active).
Regarding `CCOc1cc(N)c(Cl)cc1C(=O)NCC1CN(Cc2ccc(F)cc2)CCO1` (stereo not given), the Potency entry is “inactive”.
The value for `Cc1cc(OCc2nnc(SC3CCCC3)n2-c2cccnc2)ccc1-c1ccc(S(C)(=O)=O)cc1` was 7.42 µM (active).
For `CCC(C)(Oc1ccc(C2(c3ccc(OC(C)(CC)C(=O)O)cc3)CCCCC2)cc1)C(=O)O` (stereo not given), the Potency result is “inactive”.
`Cc1c(C)c2c(c(C)c1O)CCC(C)(COc1ccc(CC3SC(=O)NC3=O)cc1)O2` (stereo not given): the Potency entry was “inactive”.
The value for `CC1=C(C(=O)Nc2cc3cn[nH]c3cc2F)C(c2ccc(C(F)(F)F)cc2)CC(=O)N1` (stereo not given) was “inactive”; that for `O=c1[nH]c(=O)n([C@H]2C[C@H](O)[C@@H](CO)O2)cc1I` was 16.6 µM (active); that for `COCCCN1CCC(NC(=O)c2cc(Cl)c(N)c3c2OCC3)CC1` was “inactive”.
`Cc1cnc(NC(=O)C2=C(O)c3ccccc3S(=O)(=O)N2C)s1`: the Potency result is “inactive”.
As to `Clc1ccc(C(c2ccccc2Cl)C(Cl)Cl)cc1` (stereo not given), the Potency result is “inactive”.
With `CCCc1nn(C)c2c(=O)[nH]c(-c3cc(S(=O)(=O)N4CCN(C)CC4)ccc3OCC)nc12`, the Potency entry was “inactive”.
`CCCCc1nc2cc(/C=C/C(=O)NO)ccc2n1CCN(CC)CC`: the Potency was 1.18 µM (active).
Turning to `C[C@]12CC[C@@H]3c4ccc(O)cc4CC[C@H]3[C@@H]1CC[C@@H]2O`, the Potency was 23.5 µM (active).
On to `C[C@@H](N)C1CCC(C(=O)Nc2ccncc2)CC1` (stereo not given in full), for which the Potency entry is “inactive”.
For `C[C@@H]1CN(c2c(F)c(N)c3c(=O)c(C(=O)O)cn(C4CC4)c3c2F)C[C@H](C)N1`, the Potency entry was “inactive”.
As to `O=NN(CCCl)C(=O)NC1CCCCC1`, the Potency result is “inactive”.
The value for `COc1ccc(N(C)c2nc(C)nc3ccccc23)cc1` was 0.0105 µM (active).
